In PubChem BioAssay (EPA / NIEHS):
The source made the active and inactive calls. Rule for the calls: active = hit-call score of the fitted dose curve at least 0.9, where 1 is the maximum; inactive = score below 0.9.

Biological target: Transcription factor Sp1 (Homo sapiens) (UniProt P08047)
Assay: ATG_Sp1_CIS: Attagene CIS-FACTORIAL HepG2 Assay for human Specificity Protein 1 (Sp1) (AID 2282961)
Settings: HepG2 Sp1 cis-reporter transcription, actives raise or lower the signal
Experimental: ATG_CIS is a cell-based, multiplexed-readout assay that uses HepG2, a human liver cell line, with measurements taken at 24 hours after chemical dosing in a 24-well plate.ATG_Sp1_CIS is one of 52 assay component(s) measured or calculated from the ATG_CIS assay. It is designed to make measurements of mRNA induction, a form of inducible reporter, as detected with fluorescence intensity signals by Reverse transcription polymerase chain reaction (RT-PCR) and Capillary electrophoresis technology.Data from the assay component ATG_Sp1_CIS was analyzed into 1 assay endpoint. This assay endpoint, ATG_Sp1_CIS, was analyzed with bidirectional fitting relative to DMSO as the negative control and baseline of activity. Using a type of inducible reporter, measures of mRNA for gain or loss-of-signal activity can be used to understand the reporter gene at the transcription factor-level as they relate to the gene SP1. Furthermore, this assay endpoint can be referred to as a primary readout, because this assay has produced multiple assay endpoints where this one serves a reporter gene function. To generalize the intended target to other relatable targets, this assay endpoint is annotated to the dna binding intended target family, where the subfamily is zinc finger.
Human liver HepG2 cells are transiently transfected with multiple reporter transcription units (MRTUs) in 6-well plates using FuGene 6 reagent (Roche; 3 ml FuGene/1 mg DNA). The MRTU constructs are regulated by a cis-regulating element (promoter). […] A major difference between the CIS and TRANS system is that in CIS activities of endogenous TFs are measured, whereas the TRANS assay evaluates changes in activities of exogenous, chimeric NR-Gal4 proteins. […] At the end of 24 hour incubation, total RNA was isolated using TriZol reagent (Invitrogen). The isolated RNA is then reverse-transcribed using oligo(dT) primer and Mo-MLV reverse transcriptase (Invitrogen) with DNAse I (Ambion) treatment for 30 min. The one-tenth of the produced cDNA was amplified by PCR using Taq DNA polymerase (Invitrogen) and two reporter sequence-specific primers. The PCR products were fluorescently labeled by primer extension with 6-arboxyfluorescein (6-FAM) 5'-labeled reporter sequence-specific primer (2 min at 95 C, 20 s at 68 C and 10 min at 72 C) and these products were digested with 5U of HpaI (New England Biolabs) for 2h at 37 C. The fragments were purified using Qiaquick PCR columns (Qiagen), analyzed on an ABI 3130xL genetic analyzer (Applied Biosystems) with peak positions identified by using a set of X-rhodamine (ROX)-labeled MapMarker1000 molecular weight standards (BioVentures). The raw capillary electrophoresis data was processed using Attagraph software (Attagene).

Chain of Transcription factor Sp1 (Homo sapiens) (P08047 whole entry, looked up): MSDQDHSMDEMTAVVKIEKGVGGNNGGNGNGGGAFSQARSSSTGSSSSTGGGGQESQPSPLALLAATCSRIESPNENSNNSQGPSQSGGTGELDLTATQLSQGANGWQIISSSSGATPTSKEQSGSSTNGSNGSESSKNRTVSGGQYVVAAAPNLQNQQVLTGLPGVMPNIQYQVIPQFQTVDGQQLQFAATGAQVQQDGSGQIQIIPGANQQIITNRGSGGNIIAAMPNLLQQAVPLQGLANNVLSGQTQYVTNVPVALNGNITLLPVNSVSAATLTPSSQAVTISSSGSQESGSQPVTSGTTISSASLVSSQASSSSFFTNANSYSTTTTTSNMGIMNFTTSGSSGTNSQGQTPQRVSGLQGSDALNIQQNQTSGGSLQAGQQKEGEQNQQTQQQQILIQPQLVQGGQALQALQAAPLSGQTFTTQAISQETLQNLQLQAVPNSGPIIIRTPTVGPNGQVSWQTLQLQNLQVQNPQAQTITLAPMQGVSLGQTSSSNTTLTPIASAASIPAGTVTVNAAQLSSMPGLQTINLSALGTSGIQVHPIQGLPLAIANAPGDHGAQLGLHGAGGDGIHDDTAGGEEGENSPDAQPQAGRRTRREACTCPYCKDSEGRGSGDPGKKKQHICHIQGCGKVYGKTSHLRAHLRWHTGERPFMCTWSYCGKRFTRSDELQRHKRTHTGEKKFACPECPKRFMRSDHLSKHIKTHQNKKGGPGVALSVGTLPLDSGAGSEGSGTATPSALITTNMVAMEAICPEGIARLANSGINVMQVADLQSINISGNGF

SMILES | outcome | AC50
CC(=O)CCc1ccc(O)cc1 | inactive | –
CN(C)c1ccc(C=O)cc1 | inactive | –
CCCO | inactive | –
CCCCCCCOC(C)=O | inactive | –
O=c1cc[nH]cc1 | inactive | –
C=CCCCCCCCCC(=O)OCC | inactive | –
Cc1ccc(C(C)(C)O)cc1 | inactive | –
CC(C)(C)C1CCC(O)CC1 (stereo not given) | inactive | –
CC=CC(=O)C1=C(C)C=CCC1(C)C | inactive | –
CCC(=O)OCC=Cc1ccccc1 | inactive | –
CCCCCCCCCCCCOCCOS(=O)(=O)O | inactive | –
C=C(C)C(=O)OCCC[Si](OC)(OC)OC | inactive | –
CC/C=C\CCOC(=O)C(C)C | inactive | –
CCC(C)(CCCC(C)C)OC(C)=O (stereo not given) | inactive | –
C=CCOCC(O)CO (stereo not given) | inactive | –
N#CCCNCCC#N | inactive | –
CCOC(=O)CCCCCCCCC(=O)OCC | inactive | –
C/C=C(\C)C(=O)OC/C=C(\C)CCC=C(C)C | inactive | –
NC(=O)NC(N)=O | inactive | –
CCCCCCCCCC(=O)OCC | inactive | –

SMILES | outcome | AC50
CC1(C)[C@H](C=C(Cl)Cl)[C@H]1C(=O)OCc1cccc(Oc2ccccc2)c1 | inactive | –
O=C(O)C1=NN(c2ccc(S(=O)(=O)O)cc2)C(=O)C1 | inactive | –
C[C@H](CCC(=O)O)[C@H]1CC[C@H]2[C@@H]3CC[C@@H]4C[C@H](O)CC[C@]4(C)[C@H]3CC[C@]12C | – | 168 µM (active)
O=C(O)c1ccc(C(=O)O)c(C(=O)O)c1 | inactive | –
CCCCCCCCOS(=O)(=O)O | inactive | –
COc1ccc(C(C)=O)cc1 | inactive | –
CC(CO)(CO)[N+](=O)[O-] | inactive | –
CCCCCC1C(=O)CCC1CC(=O)OC (stereo not given) | inactive | –
Cc1cc(O)c2c(c1)C(=O)c1cc(O)cc(O)c1C2=O | – | 8.81 µM (active)
c1ccc(OCCOc2ccccc2)cc1 | inactive | –
C=C1CC[C@H]2O[C@]2(C)CC[C@@H]2[C@@H]1CC2(C)C | inactive | –
Cc1cccc(C)c1 | inactive | –
CCCC1CCOC(C)S1 (stereo not given) | inactive | –
CC(=O)CCC=C(C)CCC=C(C)C | inactive | –
O=C(O)c1cccc(Cl)n1 | inactive | –
C=C(C)C(=O)OCCN(C)C | inactive | –
CNC(=C[N+](=O)[O-])NCCSCc1ccc(CN(C)C)o1 | inactive | –
NC(=O)c1cccnc1 | inactive | –
O=C1OCc2ccccc21 | inactive | –
C=CC(C)(CCC=C(C)C)OC(=O)CC (stereo not given) | inactive | –
